The text below walks through data of the supplement of paper PMC10477191.

± gives the standard deviation of the averaged measurements.

The test system of the experiment is Drosophila virilis antennal basiconic sensillum AB9. The experiment in a line: odor-evoked OSN spike response (post minus pre-stimulus); higher = stronger neuronal excitation. Conditions: odor dilution: 10^-4. On the procedure:
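Single sensillum recordings from antennal basiconic sensilla of D. virilis. A 500 ms pulse of odorant (10^-4 in mineral oil or DMSO) was delivered; the response is the change in spike frequency between the 1 s pre- and post-stimulus windows (spikes/s).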
With `CC(C)=O` [acetone], the “odor-evoked OSN spike response” value is 93.7 ± 30 spikes/s.
